About 83,000 compounds went through this panel and 20% of them were active in at least one assay; those are over-represented in the sample as a whole.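 Cell lines were cultured in 96-well plates, exposed to a single compound concentration, and assessed for percent growth 48 hours later.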 Unmarked numbers belong to inactive results. Calls of active or inactive are those of the source. How the source made its calls: active means growth percent below 10; inactive means the rest.

The experiment has as its system SF-539 CNS. The experiment in a line: NCI-60 one-dose screen, 48 h (100 = growth as untreated, 0 = no growth, -100 = all killed). Particulars: 10 µM unless noted.
Consider `O=C(c1cccc(C(=O)c2ccc3c4c(cccc24)C(=O)N(c2ccccc2)C3=O)c1)c1ccc2c3c(cccc13)C(=O)N(c1ccccc1)C2=O`, for which the growth was 98.7%. The figure for `Cc1ccc[n+](CCC(N)=O)c1` is 87.3%. To `Cc1ccc2nc(N)nnc2c1` belongs 103%. The figure for `CCOc1ccncc1[N+](=O)[O-]` is 108%. On to `Oc1cc(O)c2c(c1)O[C@H](c1ccc(O)c(O)c1)[C@@H](O)C2`, for which the growth is 111%. `Cn1c(=O)c2nc3c(=O)n(C)c(=O)n(C)c3nc2n(C)c1=O`: the growth was 91.7%. The figure for `C=CCOc1ccc(Cl)cc1Cl` is 96.8%; for `CCOC(=O)/C(O)=C(\C=N\C(=S)Nc1ccc(Cl)c(Cl)c1)C(=O)OCC` it is 73.9%; for `CCOc1ccc(NC(=S)N2CCC(CCCC3CCN(C(=S)Nc4ccc(OCC)cc4)CC3)CC2)cc1` it is 106%.

With `Clc1ccc(C(SCc2ccccc2)SCc2ccccc2)cc1`, the growth was 97.2%. To `CC(=O)C1C(=O)C(=O)N(c2ccc(Cl)c(Cl)c2)C1=O` (stereo not drawn) belongs 99.5%; to `Cc1cc(Cl)cc(Cc2cc(Cl)cc(C)c2O)c1O`, 12.7%.

As to `c1ccc(Oc2c3ccccc3nc3ccccc23)cc1`, the growth was -19.6% (active). The figure for `O=[N+]([O-])c1ccc2[nH]c(=S)n(/C=C(/c3ccc(Cl)cc3Cl)S(=O)(=O)Cc3ccc(Cl)cc3Cl)c2c1` is 99.6%; for `N#C/C(=C\c1ccc(C#N)cc1)C(=O)c1ccccc1` it is 96.8%. To `COc1cc(OC)c(NC(=O)C(Sc2nc(C)cc(C)c2C#N)c2ccccc2)cc1Cl` (stereo not drawn) belongs 83.8%; to `O=c1nc(Nc2cccc(Cl)c2)oc2cc(Cl)oc(=O)c12`, 79.8%; to `C/C(O)=C(/C=N\C(=S)Nc1ccc(S(=O)(=O)Nc2nccs2)cc1)C(=O)Nc1ccccc1C`, 95.9%. To `CC(O)C(F)(F)C(F)(F)C(F)(F)F` (stereo not drawn) belongs 96.6%; to `CCOP(=O)(NC(c1ccccc1)c1ccccc1)OCC`, 115%. With `CC(=O)OCC1OC(n2cnc3c(=S)nc(N)[nH]c32)C(OC(C)=O)C1OC(C)=O` (stereo not drawn), the growth was 85.7%. Turning to `CCCCn1cnc2c(=O)[nH]cnc21`, the growth was 104%.

Take `O=C(NCc1ccccc1)/C(=C/c1ccccc1)NC(=O)c1ccccc1`: the growth is 115%. Consider `O=CNCCc1ccccc1`, for which the growth is 115%.

Regarding `COC1OC(C(COC(C)=O)OC(C)=O)C(OC(C)=O)C(OC(C)=O)C1OC(C)=O` (stereo not drawn), the growth is 92%. On to `O=S(Cc1ccccc1)/C(=C/NC(=S)Nc1cc(Cl)ccc1Cl)c1ccccc1` (stereo not drawn), for which the growth was 115%. To `Cc1c(Cl)cccc1N=C=S` belongs 90.2%; to `CC(=O)C1C(=O)C(=O)N(c2cccc([N+](=O)[O-])c2)C1=O` (stereo not drawn), 108%.

With `CCOc1ccc2c(c1)c(C)cc(C)[n+]2CC`, the growth was 88.7%. `S=CN1CCCCC1`: the growth was 97.4%. To `Cc1nc(C)c(C(=O)O)cc1C(=O)O` belongs 95%; to `Cc1cc(CC(=O)NCCO)n(CCO)c(=O)c1`, 107%; to `NC(CSSCC(N)C(=O)O)C(=O)O` (stereo not drawn), -36.8% (active).

For the compound `C/C(O)=C(/C=N/C(=S)Nc1ccccc1)C(=O)Nc1ccccc1C`, the growth was 101%.

`CC(C)(C)[Si](C)(C)OCC1OC(n2cnc3c(N)ncnc32)CC1OS(C)(=O)=O` (stereo not drawn): the growth is 108%. Consider `NNC(=O)N/N=C1\C(=O)N(c2nccs2)C(=O)C(=O)C1c1nc2ccccc2s1` (stereo not drawn), for which the growth was 106%. For the compound `C(=C\c1ccncc1)/c1ccncc1`, the growth is 104%.

Turning to `CC(=O)NCNC(C)=O`, the growth was 91.3%.

These data come from PubChem BioAssay (NCI).
